PubChem BioAssay (NCI)
Compounds without any hit were thinned out: in the full panel of roughly 79,000, 15% have a hit. Calls of active or inactive are those of the source. Cut-off read from the data, not from the text of the source: active = growth inhibition above about 70%; inactive = the rest.

Assays:
[1] = NCI Yeast Anticancer Drug Screen. Data for the rad50 strain (AID 155);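 note: 0% = growth of vehicle-only cultures of the same strain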; details: S. cerevisiae rad50 strain growth inhibition, hits give high values
How it was run: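 A DNA repair-deficient yeast mutant serves as the test organism; compound-induced growth inhibition is calculated against vehicle-treated cells.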

[2] = NCI Yeast Anticancer Drug Screen. Data for the mec2-1 strain (AID 157); details: S. cerevisiae mec2-1 strain, hits give high values
How it was run: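 Vehicle-treated cultures served as reference for growth inhibition of compound-exposed mec2-1 yeast.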

[3] = NCI Yeast Anticancer Drug Screen. Data for the sgs1 mgt1 strain (AID 161);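 note: 0% = growth of cultures given vehicle only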; details: S. cerevisiae sgs1 mgt1 strain, hits give high values
How it was run: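 Read-out: growth inhibition vs vehicle controls. Cells: mutant yeast strain deficient in DNA damage repair.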

[4] = NCI Yeast Anticancer Drug Screen. Data for the cln2 rad14 strain (AID 165);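 note: 0% = growth equal to vehicle treated cultures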; details: S. cerevisiae cln2 rad14 strain, hits give high values
How it was run: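 Each compound was tested on cln2 rad14 yeast. Inhibition of growth was calculated against vehicle-exposed controls.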

[5] = NCI Yeast Anticancer Drug Screen. Data for the bub3 strain (AID 167); details: S. cerevisiae bub3 mutant strain, hits give high values
How it was run: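 Inhibition values come from growth of compound-treated mutant yeast normalised to vehicle-treated controls.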

[6] = NCI Yeast Anticancer Drug Screen. Data for the mlh1 rad18 strain (AID 175); details: S. cerevisiae mlh1 rad18 strain growth inhibition, hits give high values
How it was run: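 Vehicle-treated cultures served as the reference for growth inhibition in a yeast strain carrying DNA damage repair alterations exposed to each compound.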

[7] = at 5.0 µM (retest, dose inferred, filed as 0.5)
[8] = at 50.0 µM (retest, dose inferred, filed as 5.0)

Measured: growth inhibition

COC1C(=[N+]=[N-])C(=O)NC(=O)N1C1OC(COC(c2ccccc2)(c2ccccc2)c2ccccc2)C(O)C1O (configuration not stated)
active: [2]; at 50.0 µM 80.7% | [4]; at 50.0 µM 77.2%
inactive: [1]; [7] 63% | [1]; [8] 63% | [1]; at 50.0 µM 69.5% | [2]; [7] 10% | [2]; [8] 10% | [3]; [7] 18% | [3]; [8] 18% | [3]; at 50.0 µM 66.8% | [4]; [7] 14% | [4]; [8] 14% | [5]; [7] 13% | [5]; [8] 13% | [5]; at 50.0 µM 60.2% | [6]; [7] 15% | [6]; [8] 15% | [6]; at 50.0 µM 66.6%

Cc1ncn(-c2ccccc2O)c1C
inactive: [1]; [7] -3% | [1]; [8] 7% | [1]; at 50.0 µM -10.3% | [2]; [7] -8% | [2]; [8] -20% | [2]; at 50.0 µM 8.05% | [3]; [7] -7% | [3]; [8] -14% | [3]; at 50.0 µM -28.7% | [4]; [7] -2% | [4]; [8] -8% | [4]; at 50.0 µM 31.7% | [5]; [7] -3% | [5]; [8] -27% | [5]; at 50.0 µM -5.75% | [6]; [7] -9% | [6]; [8] 9% | [6]; at 50.0 µM -28.3%

CC(=O)NCC1OC2COC(c3ccccc3)OC2C(NC(=O)c2ccccc2)C1OC(=O)c1ccccc1 (configuration not stated)
inactive: [1]; [7] 15% | [1]; [8] 10% | [1]; at 50.0 µM 22.4% | [2]; [7] 15% | [2]; [8] 10% | [2]; at 50.0 µM 11.8% | [3]; [7] -11% | [3]; [8] -13% | [3]; at 50.0 µM 2.3% | [4]; [7] 6% | [4]; [8] -15% | [4]; at 50.0 µM 6.7% | [5]; [7] 8% | [5]; [8] 5% | [5]; at 50.0 µM 7.55% | [6]; [7] 15% | [6]; [8] 9%
active: [6]; at 50.0 µM 91.3%

OC(Cc1ccccc1)(Cc1ccccc1)c1ccccc1
inactive: [1]; [7] 20% | [2]; [7] 13% | [3]; [7] -3% | [4]; [7] 3% | [5]; [7] -14% | [6]; [7] -6%
active: [1]; [8] 98% | [1]; at 50.0 µM 88.5% | [2]; [8] 99% | [2]; at 50.0 µM 78.2% | [3]; [8] 99% | [3]; at 50.0 µM 78% | [4]; [8] 98% | [4]; at 50.0 µM 93.9% | [5]; [8] 97% | [5]; at 50.0 µM 88.3% | [6]; [8] 99% | [6]; at 50.0 µM 96%

CCCCCCCCCCCCCCCC[N+](C)(C)C(C)c1ccccc1 (configuration not stated)
active: [1]; [7] 98% | [1]; [8] 98% | [1]; at 50.0 µM 90.5% | [2]; [7] 98% | [2]; [8] 99% | [2]; at 50.0 µM 90.7% | [3]; [7] 99% | [3]; [8] 99% | [3]; at 50.0 µM 90.5% | [4]; [7] 99% | [4]; [8] 99% | [4]; at 50.0 µM 86% | [5]; [7] 98% | [5]; [8] 98% | [5]; at 50.0 µM 92.6% | [6]; [7] 98% | [6]; [8] 97% | [6]; at 50.0 µM 91.8%

O=C1C=C(c2ccccc2)OC1(Nc1ccccc1)c1ccccc1 (configuration not stated)
inactive: [1]; [7] 4% | [1]; [8] 60% | [2]; [7] 4% | [2]; [8] 65% | [2]; at 50.0 µM 56.6% | [3]; [7] 2% | [3]; [8] 62% | [4]; [7] 9% | [4]; [8] 53% | [4]; at 50.0 µM 45.2% | [5]; [7] 11% | [5]; [8] 62% | [6]; [7] 9% | [6]; [8] 67% | [6]; at 50.0 µM 59.9%
active: [1]; at 50.0 µM 71.7% | [3]; at 50.0 µM 76.4% | [5]; at 50.0 µM 72.8%

C[n+]1cccc2c1-c1ccccc1C2=O
inactive: [1]; [7] 6% | [1]; [8] 22% | [1]; at 50.0 µM -2.25% | [2]; [7] -1% | [2]; [8] 22% | [2]; at 50.0 µM 1.6% | [3]; [7] 3% | [3]; [8] 8% | [3]; at 50.0 µM 8.15% | [4]; [7] -3% | [4]; [8] 1% | [4]; at 50.0 µM 39.5% | [5]; [7] -2% | [5]; [8] 9% | [5]; at 50.0 µM 11.1% | [6]; [7] 2% | [6]; [8] 28% | [6]; at 50.0 µM 16.1%

C=C1CC2(CCS(=O)(=O)c3ccccc32)OC1=O (configuration not stated)
inactive: [1]; [7] 2% | [1]; [8] 27% | [1]; at 50.0 µM 25.6% | [2]; [7] 5% | [2]; [8] 35% | [2]; at 50.0 µM 60.6% | [3]; [7] 7% | [3]; [8] 37% | [3]; at 50.0 µM 69% | [4]; [7] 6% | [4]; [8] 15% | [4]; at 50.0 µM 36.6% | [5]; [7] 2% | [5]; [8] 47% | [5]; at 50.0 µM 46.6% | [6]; [7] 2% | [6]; [8] 49% | [6]; at 50.0 µM 48.9%

O=C(O)/C=C/C(=O)Nc1cccc2c1C(=O)c1ccccc1-2
active: [1]; [8] 89% | [1]; at 50.0 µM 92.3% | [2]; [8] 93% | [2]; at 50.0 µM 97.9% | [3]; [8] 95% | [3]; at 50.0 µM 97.3% | [4]; [8] 96% | [4]; at 50.0 µM 89.7% | [5]; [8] 93% | [5]; at 50.0 µM 95.9% | [6]; [8] 97% | [6]; at 50.0 µM 96.1%
inactive: [1]; [7] 18% | [2]; [7] -18% | [3]; [7] 35% | [4]; [7] 8% | [5]; [7] 17% | [6]; [7] 34%
